Most compounds without a hit are left out; they make up all but 1.1% or so of the library.
MMP-13 inhibitor – inhibitors of human MMP13. MMP-13 fTHP FRET cleavage, Mca fluorescence. 65,000 tested, 0.07% active. inhibition, % at 4 µM. P45452;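 active means inhibition above the mean of compound-free control plate wells plus 3 SD, cut at about 14% in these data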;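 further: 0% = DMSO wells and 100% = wells with reference MMP-13 inhibitor after basal subtraction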
Mac1 fbg inh – blocks human CD11b/CD18 adhesion to fibrinogen. K562 CD11b/CD18 adhesion to fibrinogen, ATPlite luminescence; Mn2+ added to activate the integrin. inhibition, % at 10 µM. 93,000 tested, 0.54% active;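 active means primary inhibition of 50% or more at 10 µM, then 40% or more on retest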
Target sequence (P05107 whole entry, looked up, other chains not shown): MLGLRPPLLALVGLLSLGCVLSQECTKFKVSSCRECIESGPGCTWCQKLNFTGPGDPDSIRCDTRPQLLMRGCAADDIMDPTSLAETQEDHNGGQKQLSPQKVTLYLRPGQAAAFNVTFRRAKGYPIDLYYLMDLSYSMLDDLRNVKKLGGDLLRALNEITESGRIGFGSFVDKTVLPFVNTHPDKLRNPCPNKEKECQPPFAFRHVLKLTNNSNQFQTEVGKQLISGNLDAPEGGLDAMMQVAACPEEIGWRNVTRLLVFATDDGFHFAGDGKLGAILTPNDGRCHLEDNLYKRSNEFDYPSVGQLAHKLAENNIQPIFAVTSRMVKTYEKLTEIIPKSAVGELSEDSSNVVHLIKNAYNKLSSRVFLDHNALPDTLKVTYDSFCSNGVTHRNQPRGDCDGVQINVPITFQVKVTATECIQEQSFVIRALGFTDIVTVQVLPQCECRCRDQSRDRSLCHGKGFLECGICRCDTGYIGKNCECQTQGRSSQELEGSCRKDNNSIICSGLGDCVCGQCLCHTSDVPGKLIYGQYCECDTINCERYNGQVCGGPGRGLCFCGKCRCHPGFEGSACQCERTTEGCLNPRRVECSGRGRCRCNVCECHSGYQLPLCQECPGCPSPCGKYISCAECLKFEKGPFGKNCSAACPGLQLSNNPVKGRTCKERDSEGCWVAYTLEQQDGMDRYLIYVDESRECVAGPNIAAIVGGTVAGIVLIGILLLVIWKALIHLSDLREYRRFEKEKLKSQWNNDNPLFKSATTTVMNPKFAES
CD11b adhes enh – increases human CD11b/CD18 adhesion to fibrinogen | P05107+P11215 | K562 CD11b/CD18 adhesion to fibrinogen, ATPlite luminescence | activation, % at 10 µM | 93,000 tested, 0.07% active | AID 1499;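 active means 10 µM primary screen giving 50% or more activity, confirmed by 40% or more on retest at that dose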
FAK blocker – inhibitors of human focal adhesion kinase | biochemical FAK kinase activity assay | AID 727 | 97,000 tested, 0.84% active | inhibition, %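 (tested at 7 µM)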;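 further: 0% = DMSO and 100% = reference compound high control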
FAK inh confirm – confirmation of human focal adhesion kinase (FAK) inhibitors | shares compounds with FAK blocker | FAK kinase biochemical inhibition assay | inhibition, % at 7 µM | 750 tested, 28% active | AID 794
* marks the source's active call; other numbers are inactive results; · = not tested or not shown. Unless noted, no stated cut-off is given here; in the data, active means inhibition above about 19%; inactive means the rest.

SMILES	MMP-13 inhibitor	Mac1 fbg inh	CD11b adhes enh	FAK blocker	FAK inh confirm
CCCOc1ccc(/C=N/NC(=O)c2ccc(Cn3cc([N+](=O)[O-])cn3)o2)cc1	·	-9	3	24*	19
CC(C)(C)C(=O)Nc1nc2c(s1)COc1ccccc1-2	·	0	3	45*	30*
O=C(CCSc1ccccc1)Nc1nc2c(s1)COc1ccccc1-2	·	31	-3	2	·
CSc1nc(NCc2ccccc2)c2c3c(sc2n1)CN(C)CC3	·	-10	-2	21*	6
COc1cc(/C=C2/SC(=S)NC2=O)ccc1OS(=O)(=O)c1ccc(C)cc1	·	92*	-5	·	·
CCOC(=O)c1cn(-c2ccc(F)c(F)c2F)c2c(F)c(F)c(F)cc2c1=O	·	-8	-4	0	·
CN1CCCc2cc(C=O)ccc21	·	·	·	0	·
Cc1nc(NCc2ccco2)c2oc3ccccc3c2n1	9	-30	3	24*	8
CCOC(=O)c1cnc2cc(C)nn2c1-c1ccccc1	·	·	·	7	·
COc1ccc(OC)c(N2C(=O)[C@@H]3C(c4ccccc4Cl)=NO[C@@H]3C2=O)c1	4	-4	2	19*	8
O=c1c2c(C(F)(F)F)cc(C(F)(F)F)nc2[nH]n1-c1ccccc1	·	18	-2	4	·
CSc1nc(NC(C)=O)nc(C)c1Br	·	·	·	-1	·
COc1nnc(-c2ccc(N3CCCCC3)c(NC(=O)C3CCCCC3)c2)c2ccccc12	·	67	-7	0	·
CCCc1nc2sc3ccccc3c(=O)c2c(=O)n1Cc1ccco1	1	5	-2	22*	6
CC(C)OCCCn1c(=N)c(C(N)=S)cc2c(=O)n3ccccc3nc21	-181	-14	12	32*	6
Cc1ccc(NC(=O)Cc2nn(C)c(=O)c3ccccc23)cc1F	-3	-2	3	3	·
CCOC(=O)c1ccc(Nc2nc(-c3cccnc3)nc3ccccc23)cc1	·	6	9	22*	10
Cc1cccc(C)c1OCCCCc1c(C)n[nH]c1C	0	22	-7	-1	·
Cc1nn(-c2ccccc2)c2c1C(c1ccncc1)C(C#N)=C(N)O2 (stereo not drawn)	10	-3	-4	0	·
c1ccc(-c2ncc(CSc3nncn3-c3ccccc3)s2)cc1	·	-10	-1	3	·
CN1C(=O)/C(=C/c2ccccc2OCc2ccccc2F)NC1=S	·	·	·	21*	3
CCOC(=O)Cn1c(=O)c2c(nc(Br)n2Cc2ccc(Cl)cc2)n(C)c1=O	0	9	3	·	·
COc1ccc(-c2oc3ncnc(NCCN4CCOCC4)c3c2-c2ccc(OC)cc2)cc1	-70	2	-2	21*	10
COc1cc(C2c3c(oc4c(C)cc(C)cc4c3=O)C(=O)N2Cc2cccnc2)ccc1O (stereo not drawn)	32*	·	·	0	·
COCCNC(=O)C(c1ccc(C)o1)N(C(=O)c1snc(C(N)=O)c1N)c1cccc(C)c1 (stereo not drawn)	-17	-8	-1	20*	6
SMILES	MMP-13 inhibitor	Mac1 fbg inh	CD11b adhes enh	FAK blocker	FAK inh confirm
CCc1nnc(NC(=O)c2sc3nc4cc(C)ccc4cc3c2N)s1	·	-11	100*	11	·
O=C1Nc2ccccc2Nc2ncccc21	·	-1	-4	39*	12
COc1ccc(/C=N/NC(=O)c2ccn[nH]2)cc1COc1ccc(Cl)cc1Cl	·	-16	95	21*	8
S=C1N(c2ccccc2)C(c2cccc3ccccc23)N2CCCN12 (stereo not drawn)	·	11	-2	-2	·
CCN(CC)CCOc1nc(C)nc2c1oc1ccccc12	-2	-9	-3	-3	·
Cc1nc(C)c(C(=O)NNC(=O)c2ccc(Br)cc2)s1	·	12	-2	·	·
COc1ccc(NC(=O)CSc2ccc3c4c(cccc24)C(=O)c2ccccc2-3)cc1	·	·	·	4	·
COc1cc(-c2cc(OC)c3c(C)oc(C)c3c(=O)c2)ccc1O	-6	4	-1	20*	13
Cc1cccc(NC(=O)NCc2ccc3c(c2)cc(C)n3C)c1	·	12	51	22*	-7
COC(=O)c1ccc2c(c1)N(Cc1nc(-c3cccc(Cl)c3)oc1C)C(=O)C1CCCN21 (stereo not drawn)	-2	·	·	·	·
Cc1ccccc1-n1cnnc1SCC(=O)N1CCN(c2ccccc2)CC1	·	12	1	0	·
O=C(CSc1nnc(COc2ccccc2Cl)o1)NC(=O)NC1CCCC1	-1	-6	0	23*	8
COc1cccc(-c2cn3nc4c(nc3n2)CCCC4)c1	-3	36	1	27*	0
CCCN1CCCc2cc(CN)ccc21	-4	10	-2	24*	18
O=C1C2C(C(=O)N1/N=C/c1cc([N+](=O)[O-])ccc1O)C1C=CC2C12CC2 (stereo not drawn)	·	·	·	-6	·
CCN(CC)CCCOc1nc(C)nc2c1oc1ccccc12	-2	-3	4	19*	3
Cc1ccc(C(=O)Nc2nc(-c3ccccc3)c(-c3ccccc3)o2)cc1	·	36	-1	·	·
COc1ccc(-c2nn3c(-c4ccc(F)cc4)nnc3s2)cc1	-2	-5	10	36*	9
O=C(CNC(=O)c1ccco1)OCC(=O)c1ccc2c(c1)CCCC2	-1	·	·	27*	-3
CCCCn1c(NC(=O)c2ccccc2Cl)c(C#N)c2nc3ccccc3nc21	-36	106*	-9	28*	-1
COc1cc(/C=N/NC(=S)Nc2cccc(S(=O)(=O)N(C)C)c2)cc(OC)c1O	·	13	2	·	·
Cc1ccc(/C=C2\SC(=S)N(C(Cc3ccccc3)C(=O)O)C2=O)cc1 (stereo not drawn)	·	91	-6	·	·
CCOc1cccc(CNc2ccc(O)cc2)c1OCc1ccc(Cl)cc1Cl	·	47	-9	29*	0
O=C(Nc1ccc(C(F)(F)F)cc1)c1cc(-c2cccnc2)nc2ccc(Br)cc12	·	·	·	-10	·
C[N+]1(C)CCC(=C2c3ccccc3CC(=O)c3sccc32)CC1	·	8	0	27*	-1
SMILES	MMP-13 inhibitor	Mac1 fbg inh	CD11b adhes enh	FAK blocker	FAK inh confirm
Cc1ccc2c(n1)sc1c(-c3ccc(Br)cc3)c(C#N)c(N)nc12	·	·	·	29*	14
CCOC(=O)C1CCN(C(=O)Nc2ccc3nc(-c4ccco4)c(-c4ccco4)nc3c2)CC1	2	3	24	93*	5
COc1ccc(-c2oc3ncnc(NCCCN4CCOCC4)c3c2-c2ccc(OC)cc2)cc1	-220	-2	17	34*	9
N#Cc1cnn2c1nc(N1CCOCC1)c1ccccc12	·	-3	-2	51*	26*
COCCNC(=O)C(c1ccc(C)o1)N(C(=O)c1snc(C(N)=O)c1N)c1ccc(C)cc1 (stereo not drawn)	-14	-24	-4	14	·
Cc1cc(C)nc(N(C#N)CC(=O)N(c2ccccc2)C(C)C)n1	-2	14	1	-1	·
COCCNC(=O)C(c1ccc(C)o1)N(C(=O)c1snc(C(N)=O)c1N)c1ccc(C)c(C)c1 (stereo not drawn)	-10	7	3	23*	9
CCOC(=O)c1ccc(NC(=O)NC(C)C2CCCO2)cc1 (stereo not drawn)	-1	-7	2	0	·
FC(F)(F)c1cccc(Cn2nnnc2-c2cc(Cl)cc(Cl)c2)c1	·	·	·	4	·
COCC(C)NC(=O)CSc1nc(-c2ccccc2)c(-c2ccccc2)o1 (stereo not drawn)	·	11	-3	4	·
CCOC(=O)c1c(C)c(C(=O)NCc2ccccc2OC)c(C)n1C	-3	-6	1	46*	-3

Screening results (PubChem)
